# Results taken from the supplement of paper PMC4466140.
# How the values were obtained:
# Assay in all cases: SPOT peptide array binding signal intensity (averaged, normalized) (arbitrary units (background-subtracted, floor 0; scale differs between SH3 domains)); higher = stronger binding of the SH3 domain to the peptide
# AgAbp1 = target: AgAbp1
# Method in brief: (§1)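 To measure binding, SH3 domains from four yeast species were fused to GST, expressed in E. coli BL21(DE3) and purified on glutathione Sepharose. Each domain was incubated at 10 μg/ml overnight at 4°C on cellulose membranes with synthetic 15-mer peptides whose cysteines were replaced by serines. Anti-GST antibody, an HRP anti-mouse secondary and luminol were used for detection, and images were quantified with Genespotter. Reported binding signal is normalized, background-subtracted spot intensity averaged over replicates, in arbitrary units that differ between domains.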
# AgBbc1 = target: AgBbc1
# Method in brief: as §1
# AgBem1-D1 = target: AgBem1-D1
# Method in brief: as §1
# AgBzz1-D1 = target: AgBzz1-D1
# Method in brief: as §1
# AgBzz1-D2 = target: AgBzz1-D2
# Method in brief: as §1
# AgCyk3 = target: AgCyk3
# Method in brief: as §1
# AgFus1 = target: AgFus1
# Method in brief: as §1
# AgHof1 = target: AgHof1
# Method in brief: as §1
# AgHse1 = target: AgHse1
# Method in brief: as §1
# AgLsb1 = target: AgLsb1
# Method in brief: as §1
# AgLsb4 = target: AgLsb4
# Method in brief: as §1
# AgMyo5 = target: AgMyo5
# Method in brief: as §1
# AgNbp2 = target: AgNbp2
# Method in brief: as §1
# AgRvs167 = target: AgRvs167
# Method in brief: as §1
# AgSho1 = target: AgSho1
# Method in brief: as §1
# AgSla1-D1-D2 = target: AgSla1-D1-D2
# Method in brief: as §1
# AgSla1-D3 = target: AgSla1-D3
# Method in brief: as §1
# CaAbp1-D1 = target: CaAbp1-D1
# Method in brief: as §1
# CaAbp1-D2 = target: CaAbp1-D2
# Method in brief: as §1
# CaBbc1 = target: CaBbc1
# Method in brief: as §1
# CaBem1-D1 = target: CaBem1-D1
# Method in brief: as §1
# CaBzz1-D1 = target: CaBzz1-D1
# Method in brief: as §1
# CaBzz1-D2 = target: CaBzz1-D2
# Method in brief: as §1
# CaCyk3 = target: CaCyk3
# Method in brief: as §1
# CaFus1 = target: CaFus1
# Method in brief: as §1
# CaHof1 = target: CaHof1
# Method in brief: as §1
# CaHse1 = target: CaHse1
# Method in brief: as §1
# CaLsb1 = target: CaLsb1
# Method in brief: as §1
# CaLsb4 = target: CaLsb4
# Method in brief: as §1
# CaMyo5 = target: CaMyo5
# Method in brief: as §1
# CaNbp2 = target: CaNbp2
# Method in brief: as §1
# CaRvs167 = target: CaRvs167
# Method in brief: as §1
# CaRvs167-3 = target: CaRvs167-3
# Method in brief: as §1
# CaSho1 = target: CaSho1
# Method in brief: as §1
# CaSla1-D1-D2 = target: CaSla1-D1-D2
# Method in brief: as §1
# CaSla1-D3 = target: CaSla1-D3
# Method in brief: as §1
# ScAbp1 = target: ScAbp1
# Method in brief: as §1
# ScBbc1 = target: ScBbc1
# Method in brief: as §1
# ScBem1-D1 = target: ScBem1-D1
# Method in brief: as §1
# ScBzz1-D1 = target: ScBzz1-D1
# Method in brief: as §1
# ScBzz1-D2 = target: ScBzz1-D2
# Method in brief: as §1
# ScCyk3 = target: ScCyk3
# Method in brief: as §1
# ScFus1 = target: ScFus1
# Method in brief: as §1
# ScHof1 = target: ScHof1
# Method in brief: as §1
# ScHse1 = target: ScHse1
# Method in brief: as §1
# ScLsb1 = target: ScLsb1
# Method in brief: as §1
# ScLsb2 = target: ScLsb2
# Method in brief: as §1
# ScLsb3 = target: ScLsb3
# Method in brief: as §1
# ScLsb4 = target: ScLsb4
# Method in brief: as §1
# ScMyo3 = target: ScMyo3
# Method in brief: as §1
# ScMyo5 = target: ScMyo5
# Method in brief: as §1
# ScNbp2 = target: ScNbp2
# Method in brief: as §1
# ScPex13 = target: ScPex13
# Method in brief: as §1
# ScRvs167 = target: ScRvs167
# Method in brief: as §1
# ScSho1 = target: ScSho1
# Method in brief: as §1
# ScSla1-D1-D2 = target: ScSla1-D1-D2
# Method in brief: as §1
# ScSla1-D3 = target: ScSla1-D3
# Method in brief: as §1
# SpAbp1-D1 = target: SpAbp1-D1
# Method in brief: as §1
# SpBbc1 = target: SpBbc1
# Method in brief: as §1
# SpBzz1-D1 = target: SpBzz1-D1
# Method in brief: as §1
# SpBzz1-D2 = target: SpBzz1-D2
# Method in brief: as §1
# SpCyk3 = target: SpCyk3
# Method in brief: as §1
# SpHof1 = target: SpHof1
# Method in brief: as §1
# SpHof1-2 = target: SpHof1-2
# Method in brief: as §1
# SpHof1-3 = target: SpHof1-3
# Method in brief: as §1
# SpHse1 = target: SpHse1
# Method in brief: as §1
# SpLsb1 = target: SpLsb1
# Method in brief: as §1
# SpLsb4 = target: SpLsb4
# Method in brief: as §1
# SpMyo1 = target: SpMyo1
# Method in brief: as §1
# SpNbp2 = target: SpNbp2
# Method in brief: as §1
# SpPex13 = target: SpPex13
# Method in brief: as §1
# SpRvs167 = target: SpRvs167
# Method in brief: as §1
# SpSla1-D1-D2 = target: SpSla1-D1-D2
# Method in brief: as §1
# SpSla1-D3 = target: SpSla1-D3
# Method in brief: as §1
binder,measurement,setting,value
LPPPPPPPPPPPLPQ,SPOT peptide array binding signal intensity,AgAbp1,11
same,SPOT peptide array binding signal intensity,AgBbc1,1.25
same,SPOT peptide array binding signal intensity,AgBem1-D1,≤ 0
same,SPOT peptide array binding signal intensity,AgBzz1-D1,42.5
same,SPOT peptide array binding signal intensity,AgBzz1-D2,1
same,SPOT peptide array binding signal intensity,AgCyk3,1
same,SPOT peptide array binding signal intensity,AgFus1,3
same,SPOT peptide array binding signal intensity,AgHof1,128
same,SPOT peptide array binding signal intensity,AgHse1,21
same,SPOT peptide array binding signal intensity,AgLsb1,1.5
same,SPOT peptide array binding signal intensity,AgLsb4,≤ 0
same,SPOT peptide array binding signal intensity,AgMyo5,640
same,SPOT peptide array binding signal intensity,AgNbp2,28.5
same,SPOT peptide array binding signal intensity,AgRvs167,≤ 0
same,SPOT peptide array binding signal intensity,AgSho1,≤ 0
same,SPOT peptide array binding signal intensity,AgSla1-D1-D2,4.5
same,SPOT peptide array binding signal intensity,AgSla1-D3,≤ 0
same,SPOT peptide array binding signal intensity,CaAbp1-D1,9
same,SPOT peptide array binding signal intensity,CaAbp1-D2,≤ 0
same,SPOT peptide array binding signal intensity,CaBbc1,≤ 0
same,SPOT peptide array binding signal intensity,CaBem1-D1,3
same,SPOT peptide array binding signal intensity,CaBzz1-D1,1990
same,SPOT peptide array binding signal intensity,CaBzz1-D2,495
same,SPOT peptide array binding signal intensity,CaCyk3,≤ 0
same,SPOT peptide array binding signal intensity,CaFus1,≤ 0
same,SPOT peptide array binding signal intensity,CaHof1,≤ 0
same,SPOT peptide array binding signal intensity,CaHse1,5.75
same,SPOT peptide array binding signal intensity,CaLsb1,≤ 0
same,SPOT peptide array binding signal intensity,CaLsb4,≤ 0
same,SPOT peptide array binding signal intensity,CaMyo5,182
same,SPOT peptide array binding signal intensity,CaNbp2,10
same,SPOT peptide array binding signal intensity,CaRvs167,≤ 0
same,SPOT peptide array binding signal intensity,CaRvs167-3,0.5
same,SPOT peptide array binding signal intensity,CaSho1,4.5
same,SPOT peptide array binding signal intensity,CaSla1-D1-D2,5.5
same,SPOT peptide array binding signal intensity,CaSla1-D3,0.5
same,SPOT peptide array binding signal intensity,ScAbp1,2.5
same,SPOT peptide array binding signal intensity,ScBbc1,2.5
same,SPOT peptide array binding signal intensity,ScBem1-D1,≤ 0
same,SPOT peptide array binding signal intensity,ScBzz1-D1,16
same,SPOT peptide array binding signal intensity,ScBzz1-D2,2
same,SPOT peptide array binding signal intensity,ScCyk3,0.5
same,SPOT peptide array binding signal intensity,ScFus1,≤ 0
same,SPOT peptide array binding signal intensity,ScHof1,9.25
same,SPOT peptide array binding signal intensity,ScHse1,23
same,SPOT peptide array binding signal intensity,ScLsb1,0.5
same,SPOT peptide array binding signal intensity,ScLsb2,≤ 0
same,SPOT peptide array binding signal intensity,ScLsb3,54
same,SPOT peptide array binding signal intensity,ScLsb4,1.5
same,SPOT peptide array binding signal intensity,ScMyo3,1930
same,SPOT peptide array binding signal intensity,ScMyo5,933
same,SPOT peptide array binding signal intensity,ScNbp2,16
same,SPOT peptide array binding signal intensity,ScPex13,41.8
same,SPOT peptide array binding signal intensity,ScRvs167,≤ 0
same,SPOT peptide array binding signal intensity,ScSho1,≤ 0
same,SPOT peptide array binding signal intensity,ScSla1-D1-D2,16.5
same,SPOT peptide array binding signal intensity,ScSla1-D3,≤ 0
same,SPOT peptide array binding signal intensity,SpAbp1-D1,3
same,SPOT peptide array binding signal intensity,SpBbc1,0.5
same,SPOT peptide array binding signal intensity,SpBzz1-D1,4870
same,SPOT peptide array binding signal intensity,SpBzz1-D2,7.5
same,SPOT peptide array binding signal intensity,SpCyk3,≤ 0
same,SPOT peptide array binding signal intensity,SpHof1,≤ 0
same,SPOT peptide array binding signal intensity,SpHof1-2,≤ 0
same,SPOT peptide array binding signal intensity,SpHof1-3,0.5
same,SPOT peptide array binding signal intensity,SpHse1,2.25
same,SPOT peptide array binding signal intensity,SpLsb1,≤ 0
same,SPOT peptide array binding signal intensity,SpLsb4,≤ 0
same,SPOT peptide array binding signal intensity,SpMyo1,1520
same,SPOT peptide array binding signal intensity,SpNbp2,2
same,SPOT peptide array binding signal intensity,SpPex13,≤ 0
same,SPOT peptide array binding signal intensity,SpRvs167,5.33
same,SPOT peptide array binding signal intensity,SpSla1-D1-D2,3
same,SPOT peptide array binding signal intensity,SpSla1-D3,≤ 0
